Data reported in PubChem BioAssay (EPA / NIEHS).
Inconclusive results are not listed. Calls of active or inactive are those of the source. How the source made its calls: active means hit-call score of the fitted dose curve at least 0.9, where 1 is the maximum; inconclusive means response in the unintended direction; inactive means score below 0.9.

Each molecule was assayed against rat Serotonin, 5-Hydroxytryptamine Receptor (5HT), Non-Selective Binding, Htr1a (gene 24473) (UniProt P19327) (assay: NVS_GPCR_r5HT_NonSelective: NovaScreen (NVS) G Protein-Coupled Receptor Assay for rat Serotonin, 5-Hydroxytryptamine Receptor (5HT), Non-Selective Binding (AID 2283295)).
Chain of rat Serotonin, 5-Hydroxytryptamine Receptor (5HT), Non-Selective Binding, Htr1a (gene 24473) (P19327 whole entry, looked up): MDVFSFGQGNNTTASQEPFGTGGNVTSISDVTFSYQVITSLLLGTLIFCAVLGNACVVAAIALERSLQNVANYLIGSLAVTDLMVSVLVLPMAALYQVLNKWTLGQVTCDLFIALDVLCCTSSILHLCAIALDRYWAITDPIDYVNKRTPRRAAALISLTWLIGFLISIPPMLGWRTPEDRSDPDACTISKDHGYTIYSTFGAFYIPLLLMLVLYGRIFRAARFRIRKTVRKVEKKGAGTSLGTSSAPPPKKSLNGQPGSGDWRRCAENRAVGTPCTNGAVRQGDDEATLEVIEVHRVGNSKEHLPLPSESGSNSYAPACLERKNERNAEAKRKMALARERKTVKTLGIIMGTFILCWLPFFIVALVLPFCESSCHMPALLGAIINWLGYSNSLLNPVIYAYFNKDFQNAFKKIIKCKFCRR
Method in brief: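 Rat cortex membrane preparation incubated 1 h with radioligand and test chemical; bound radioactivity counted after filtration. Screening began in duplicate at 25 uM with concentration-series follow-up; fitting relative to DMSO.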

Question: With `CCN(CC)C(=O)c1cc(S(=O)(=O)Cc2ccccc2)c(N2CCC(c3ccccc3)CC2)cc1N(CC)CCN(C)C` as the molecule, how does the AC50 read?
Answer: The AC50 was 11.3 µM (active).

Question: For `Cc1occc1C(=O)Nc1ccc(C(=O)N2CCC(F)(F)/C(=C\C(=O)N3CCC(N4CCCCC4)CC3)c3ccccc32)cc1`, which outcome is on record?
Answer: The outcome was “inactive”.

Question: For `Cc1cc2c(cc1C(F)(F)F)N(C(=O)Nc1ccc(Oc3cccnc3C)nc1)CC2`, which AC50 is on record?
Answer: Its AC50 is 0.43 µM (active).

Question: Which AC50 does the source give for `COc1cccc([C@H](O)C2CCN(CCc3ccc(F)cc3)CC2)c1OC` here?
Answer: The AC50 was 5.58 µM (active).

Question: For `CCOC(=O)O[C@H](C)OC(=O)c1ccc2c(c1)cc(C(=O)NC1CCN(C(C)C)CC1)n2Cc1cc(-c2ccc(Cl)s2)on1`, which AC50 is on record?
Answer: Its AC50 is 11.1 µM (active).

Question: Which AC50 does the source give for `CCN(Cc1cccnc1)C(=O)c1cccc(Cl)c1[C@]1(C)C(=O)N(Cc2ccc(OC)cc2OC)c2ccc(Cl)cc21` here?
Answer: The AC50 was 17.4 µM (active).

Question: With `O=C1c2ccccc2C(=O)N1CCc1noc(-c2ccc(CN3CCCCCC3)s2)n1` as the molecule, how does the outcome read?
Answer: Its outcome is “inactive”.

Question: `COc1cc(C(=O)NC2CCN(C)CC2)ccc1Nc1ncc2c(n1)N(C1CCCC1)CC(F)(F)C(=O)N2C` was tested. Which outcome did it give?
Answer: Its outcome is “inactive”.

Question: How did the outcome turn out when `COc1ccc2cc(S(=O)(=O)N[C@H](CC(=O)N[C@H](Cc3ccc(CN4[C@H](C)CCC[C@@H]4C)cc3)C(=O)N(C)C(C)C)c3ccc4c(c3)OCO4)ccc2c1` was run?
Answer: Its outcome is “inactive”.

Question: Which AC50 does the source give for `CN(C)C(=O)C1(N2CCCCC2)CCN(CC[C@@]2(c3ccc(Cl)c(Cl)c3)CN(C(=O)c3ccccc3)CCO2)CC1` here?
Answer: Its AC50 is 1.71 µM (active).

Question: With `CN(C)c1ccc(C(=C2C=CC(=[N+](C)C)C=C2)c2ccc(N(C)C)cc2)cc1` as the molecule, how does the AC50 read?
Answer: Its AC50 is 25 µM (active).

Question: How did the AC50 turn out when `NCc1cccc(C2CCN(C(=O)c3ccc(C#Cc4ccccc4F)o3)CC2)c1` was run?
Answer: Its AC50 is 14.8 µM (active).

What follows are molecules tested against rat Adrenergic, Alpha 1A Receptor (Adra1A), Adra1a (gene 29412) (UniProt P43140) (assay: NVS_GPCR_rAdra1A: NovaScreen (NVS) G Protein-Coupled Receptor Assay for rat Adrenergic, Alpha 1A Receptor (Adra1A) (AID 2283296)).
Chain of rat Adrenergic, Alpha 1A Receptor (Adra1A), Adra1a (gene 29412) (P43140 whole entry, looked up): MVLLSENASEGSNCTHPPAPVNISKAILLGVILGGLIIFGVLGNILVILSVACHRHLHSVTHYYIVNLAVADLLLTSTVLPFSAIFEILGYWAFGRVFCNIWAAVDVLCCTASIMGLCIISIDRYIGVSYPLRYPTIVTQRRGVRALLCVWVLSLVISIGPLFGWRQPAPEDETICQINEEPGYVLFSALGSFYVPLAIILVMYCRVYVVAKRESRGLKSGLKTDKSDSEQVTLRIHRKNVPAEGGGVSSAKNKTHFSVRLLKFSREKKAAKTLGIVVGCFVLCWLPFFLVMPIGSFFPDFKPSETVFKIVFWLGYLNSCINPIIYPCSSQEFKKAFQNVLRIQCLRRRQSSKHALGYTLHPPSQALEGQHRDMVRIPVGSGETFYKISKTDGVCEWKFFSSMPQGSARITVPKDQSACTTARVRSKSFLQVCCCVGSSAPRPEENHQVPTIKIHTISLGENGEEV
Method in brief: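 Filter radiodetection after 1 h competitive binding on CEC-pretreated rat cortical membranes. Duplicate single-point screening at 25 uM; active chemicals retested across concentration series.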

Question: `c1ccc(C[n+]2cccc3ccccc32)cc1` was tested. Which AC50 did it give?
Answer: The AC50 was 11 µM (active).

Question: Which AC50 does the source give for `CCN(CC)C(=O)c1cc(S(=O)(=O)Cc2ccccc2)c(N2CCC(c3ccccc3)CC2)cc1N(CC)CCN(C)C` here?
Answer: Its AC50 is 17.8 µM (active).

Question: `O=C1c2ccccc2C(=O)N1CCc1noc(-c2ccc(CN3CCCCCC3)s2)n1` was tested. Which AC50 did it give?
Answer: The AC50 was 5.59 µM (active).

Question: `COc1cc(C(=O)NC2CCN(C)CC2)ccc1Nc1ncc2c(n1)N(C1CCCC1)CC(F)(F)C(=O)N2C` was tested. Which AC50 did it give?
Answer: The AC50 was 7.27 µM (active).

Question: Which outcome does the source give for `COc1ccc2cc(S(=O)(=O)N[C@H](CC(=O)N[C@H](Cc3ccc(CN4[C@H](C)CCC[C@@H]4C)cc3)C(=O)N(C)C(C)C)c3ccc4c(c3)OCO4)ccc2c1` here?
Answer: The outcome was “inactive”.

Question: Which AC50 does the source give for `CN(C)C(=O)C1(N2CCCCC2)CCN(CC[C@@]2(c3ccc(Cl)c(Cl)c3)CN(C(=O)c3ccccc3)CCO2)CC1` here?
Answer: The AC50 was 10.1 µM (active).

Question: How did the AC50 turn out when `CN(C)c1ccc(C(=C2C=CC(=[N+](C)C)C=C2)c2ccc(N(C)C)cc2)cc1` was run?
Answer: The AC50 was 20.9 µM (active).

Question: With `Clc1cc(Cl)c2c(c1)N=C1CCCCCN1C2` as the molecule, how does the AC50 read?
Answer: The AC50 was 3.54 µM (active).

Question: How did the outcome turn out when `NCc1cccc(C2CCN(C(=O)c3ccc(C#Cc4ccccc4F)o3)CC2)c1` was run?
Answer: The outcome was “inactive”.

These molecules were tested on rat Adrenergic, Alpha 1B Receptor (Adra1B), gene 24173 (assay: NVS_GPCR_rAdra1B: NovaScreen (NVS) G Protein-Coupled Receptor Assay for rat Adrenergic, Alpha 1B Receptor (Adra1B) (AID 2283297)).
Method in brief: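 Filter-binding radioligand competition on membranes from rat liver, read after 1 h by scintillation counting. Single-concentration duplicate screen at 25 uM, followed by concentration-response on actives, normalised to DMSO.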

Question: `CCN(CC)C(=O)c1cc(S(=O)(=O)Cc2ccccc2)c(N2CCC(c3ccccc3)CC2)cc1N(CC)CCN(C)C` was tested. Which AC50 did it give?
Answer: The AC50 was 6.1 µM (active).

Question: With `Cc1occc1C(=O)Nc1ccc(C(=O)N2CCC(F)(F)/C(=C\C(=O)N3CCC(N4CCCCC4)CC3)c3ccccc32)cc1` as the molecule, how does the AC50 read?
Answer: The AC50 was 3.24 µM (active).

Question: `CCCCOC(=O)c1ccc(O)cc1` was tested. Which outcome did it give?
Answer: Its outcome is “inactive”.

Question: For `COc1cccc([C@H](O)C2CCN(CCc3ccc(F)cc3)CC2)c1OC`, which AC50 is on record?
Answer: Its AC50 is 0.26 µM (active).

Question: Which AC50 does the source give for `COc1cc(C(=O)NC2CCN(C)CC2)ccc1Nc1ncc2c(n1)N(C1CCCC1)CC(F)(F)C(=O)N2C` here?
Answer: Its AC50 is 15.5 µM (active).

Question: Which AC50 does the source give for `COc1ccc2cc(S(=O)(=O)N[C@H](CC(=O)N[C@H](Cc3ccc(CN4[C@H](C)CCC[C@@H]4C)cc3)C(=O)N(C)C(C)C)c3ccc4c(c3)OCO4)ccc2c1` here?
Answer: The AC50 was 23.9 µM (active).

Question: Which AC50 does the source give for `CN(C)C(=O)C1(N2CCCCC2)CCN(CC[C@@]2(c3ccc(Cl)c(Cl)c3)CN(C(=O)c3ccccc3)CCO2)CC1` here?
Answer: The AC50 was 5.65 µM (active).

Question: With `Clc1cc(Cl)c2c(c1)N=C1CCCCCN1C2` as the molecule, how does the AC50 read?
Answer: Its AC50 is 5.42 µM (active).

Question: `NCc1cccc(C2CCN(C(=O)c3ccc(C#Cc4ccccc4F)o3)CC2)c1` was tested. Which AC50 did it give?
Answer: Its AC50 is 25 µM (active).

These molecules were tested against rat Adrenergic Receptor, Beta (Adrb), Non-selective Binding, Adrb1 (gene 24925) (UniProt P18090) (assay: NVS_GPCR_rAdrb_NonSelective: NovaScreen (NVS) G Protein-Coupled Receptor Assay for rat Adrenergic Receptor, Beta (Adrb), Non-selective Binding (AID 2283298)).
Chain of rat Adrenergic Receptor, Beta (Adrb), Non-selective Binding, Adrb1 (gene 24925) (P18090 whole entry, looked up): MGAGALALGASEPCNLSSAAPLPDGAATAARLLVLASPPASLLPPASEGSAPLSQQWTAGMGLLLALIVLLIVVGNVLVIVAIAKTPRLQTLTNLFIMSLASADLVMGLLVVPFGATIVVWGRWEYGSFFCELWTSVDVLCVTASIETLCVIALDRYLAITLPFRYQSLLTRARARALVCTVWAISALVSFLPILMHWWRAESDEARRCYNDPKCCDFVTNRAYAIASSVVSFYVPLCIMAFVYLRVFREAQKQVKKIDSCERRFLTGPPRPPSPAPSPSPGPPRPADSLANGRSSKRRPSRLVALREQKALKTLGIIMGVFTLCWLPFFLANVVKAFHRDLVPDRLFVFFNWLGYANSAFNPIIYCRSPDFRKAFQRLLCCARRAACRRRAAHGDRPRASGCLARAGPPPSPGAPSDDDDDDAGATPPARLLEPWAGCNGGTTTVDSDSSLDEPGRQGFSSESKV
Description: NVS_GPCR_rAdrb_NonSelective is a biochemical, single-readout assay that uses extracted gene-proteins from Rat cortical membranes in a tissue-based cell-free assay. Measurements were taken 1 hour after chemical dosing in a 48-well plate.NVS_GPCR_rAdrb_NonSelective is one of one assay component(s) measured or calculated from the NVS_GPCR_rAdrb_NonSelective assay. It is designed to make measurements of radioligand binding, a form of binding reporter, as detected with scintillation counting signals by Filter-based radiodetection technology.Data from the assay component NVS_GPCR_rAdrb_NonSelective was analyzed into 1 assay endpoint. This assay endpoint, NVS_GPCR_rAdrb_NonSelective, was analyzed in the positive analysis fitting direction relative to DMSO as the negative control and baseline of activity. Using a type of binding reporter, loss-of-signal activity can be used to understand changes in the binding as they relate to the gene Adrb1. Furthermore, this assay endpoint can be referred to as a primary readout, because the performed assay has only produced 1 assay endpoint. To generalize the intended target to other relatable targets, this assay endpoint is annotated to the gpcr intended target family, where the subfamily is rhodopsin-like receptor.
Binding assays used specific radioligands (tritiated, iodinated) with non-radioactive competitive displacement ligands in agonist or antagonist protocols (as indicated) and various reference compounds and inhibitors to titrate specific binding to receptors and transporters. Most enzyme assays (CYPs, kinases, phosphatases, proteases, HDACs) used recombinant protein and specific substrates (fluorescence mostly, some colorimetric and radioactive) and inhibitors, followed by a biochemical separation of substrate and product. All assays for the biochemical HTS were initially run in duplicate at a single concentration (10 uM for CYP450 assays and 25 uM for all others). Assay-chemical combinations meeting a pre-defined threshold (e.g., 30% inhibition and other criteria defined below) were then run in singleton concentration-response format with maximum concentration of 20 uM for CYPs and 50 uM for all others. Each assay was run with positive and negative controls, and concurrent controls on every plate. The follow-up (secondary) screen tested active chemical-pairs in concentration series, as well as a few additional assays not tested in the primary screen, some selected negative inactives, and several cases re-run in the concentration series for confirmatory purposes.

Question: Which outcome does the source give for `CC[C@H](NC(=O)c1cc(F)ccc1NS(=O)(=O)c1cccc2cccnc12)c1ccccc1` here?
Answer: The outcome was “inactive”.

Question: For `CCCCCCCCN(C)CCCCCCCC`, which outcome is on record?
Answer: Its outcome is “inactive”.

Question: With `CN(C)C(=O)C1(N2CCCCC2)CCN(CC[C@@]2(c3ccc(Cl)c(Cl)c3)CN(C(=O)c3ccccc3)CCO2)CC1` as the molecule, how does the AC50 read?
Answer: Its AC50 is 6.63 µM (active).

Question: How did the AC50 turn out when `CN(C)c1ccc(C(=C2C=CC(=[N+](C)C)C=C2)c2ccc(N(C)C)cc2)cc1` was run?
Answer: Its AC50 is 17.3 µM (active).

What follows are molecules tested against rat Adrenergic Receptor, Alpha 2 (Adra2), Non-selective Binding, Adra2a (gene 25083) (UniProt P22909) (assay: NVS_GPCR_rAdra2_NonSelective: NovaScreen (NVS) G Protein-Coupled Receptor Assay for rat Adrenergic Receptor, Alpha 2 (Adra2), Non-selective Binding (AID 2283299)).
Chain of rat Adrenergic Receptor, Alpha 2 (Adra2), Non-selective Binding, Adra2a (gene 25083) (P22909 whole entry, looked up): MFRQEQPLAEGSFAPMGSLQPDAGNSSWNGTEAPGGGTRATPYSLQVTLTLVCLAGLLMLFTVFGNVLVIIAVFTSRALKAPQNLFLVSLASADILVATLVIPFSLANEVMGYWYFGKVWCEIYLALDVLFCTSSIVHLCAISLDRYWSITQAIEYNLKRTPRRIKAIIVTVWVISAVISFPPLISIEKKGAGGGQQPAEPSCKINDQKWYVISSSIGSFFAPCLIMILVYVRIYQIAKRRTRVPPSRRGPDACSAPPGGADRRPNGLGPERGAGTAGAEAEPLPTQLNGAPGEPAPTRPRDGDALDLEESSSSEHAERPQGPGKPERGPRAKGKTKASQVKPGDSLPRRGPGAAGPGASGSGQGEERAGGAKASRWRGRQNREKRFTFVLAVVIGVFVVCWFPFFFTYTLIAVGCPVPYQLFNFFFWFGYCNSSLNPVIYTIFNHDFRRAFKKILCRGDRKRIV
Method in brief: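 Filter-based scintillation counting of radioligand binding to rat cortical membrane receptors, measured 1.25 hours post-dosing; loss of signal versus DMSO indicates displacement. Initial single-concentration duplicate at 25 uM, then concentration series.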

Question: For `CCN(CC)C(=O)c1cc(S(=O)(=O)Cc2ccccc2)c(N2CCC(c3ccccc3)CC2)cc1N(CC)CCN(C)C`, which AC50 is on record?
Answer: The AC50 was 15.2 µM (active).

Question: How did the AC50 turn out when `CC/C(=C(/CC)c1ccc(O)cc1)c1ccc(O)cc1` was run?
Answer: The AC50 was 36.3 µM (active).

Question: For `O=c1[nH]sc2ccccc12`, which AC50 is on record?
Answer: Its AC50 is 1.55 µM (active).

Question: Which AC50 does the source give for `COc1cccc([C@H](O)C2CCN(CCc3ccc(F)cc3)CC2)c1OC` here?
Answer: The AC50 was 1.58 µM (active).

Question: `CCOC(=O)O[C@H](C)OC(=O)c1ccc2c(c1)cc(C(=O)NC1CCN(C(C)C)CC1)n2Cc1cc(-c2ccc(Cl)s2)on1` was tested. Which AC50 did it give?
Answer: Its AC50 is 5.66 µM (active).

Question: With `CCN(Cc1cccnc1)C(=O)c1cccc(Cl)c1[C@]1(C)C(=O)N(Cc2ccc(OC)cc2OC)c2ccc(Cl)cc21` as the molecule, how does the AC50 read?
Answer: The AC50 was 6.92 µM (active).

Question: For `COc1ccc2cc(S(=O)(=O)N[C@H](CC(=O)N[C@H](Cc3ccc(CN4[C@H](C)CCC[C@@H]4C)cc3)C(=O)N(C)C(C)C)c3ccc4c(c3)OCO4)ccc2c1`, which AC50 is on record?
Answer: The AC50 was 23.9 µM (active).

Question: How did the AC50 turn out when `CCCCCCCCCCCC[N+](C)(C)C` was run?
Answer: The AC50 was 19.1 µM (active).

Question: `CN(C)c1ccc(C(=C2C=CC(=[N+](C)C)C=C2)c2ccc(N(C)C)cc2)cc1` was tested. Which AC50 did it give?
Answer: Its AC50 is 1.15 µM (active).

Question: With `Clc1cc(Cl)c2c(c1)N=C1CCCCCN1C2` as the molecule, how does the AC50 read?
Answer: The AC50 was 1.57 µM (active).

Question: Which AC50 does the source give for `NCc1cccc(C2CCN(C(=O)c3ccc(C#Cc4ccccc4F)o3)CC2)c1` here?
Answer: The AC50 was 14.4 µM (active).
